Assay results reported in PubChem BioAssay.
Calls of active or inactive are those of the source.

What was measured:
[1] = test system: Plasmodium falciparum Sir2 (PF13_0152, Sir2A); assay: pfSir2 binders on small-molecule microarrays, primary screen, biochemical, small-molecule microarray, 635 nm fluorescence (AID 1098); conditions: small-molecule microarray binding, fluorescence 635 nm; higher = more signal;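 also: score merges spot fluorescence intensity with its signal-to-noise ratio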
[2] = small-molecule microarray binders of probe aDKK1, primary screen, biochemical, biotinylated probe, 635/667 nm fluorescence (AID 1099); conditions: higher = more signal;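 also: score merges 667nm spot fluorescence with signal to noise across triplicate slides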
[3] = small-molecule microarray binders of probe aCHRDL2, primary screen, biochemical, biotinylated probe, 635/667 nm fluorescence (AID 1100); conditions: higher = more signal
[4] = splicing luciferase reporter signal modulators, primary screen, spliceosome inhibition project, cell-based, HEK293, splice +/- reporter (AID 1101); conditions: luminescence, 24 h, higher = more signal, called active from +8 up or from −8 down;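 also: HEK293 cells carrying a splicing-competent luciferase reporter gene; test concentration not given here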
[5] = target: Fibroblast growth factor 10 (Homo sapiens) (UniProt O15520); assay: FGF10 binders on small-molecule microarrays, primary screen, biochemical, small-molecule microarray, 635 nm fluorescence (AID 1102); conditions: FGF10 binding, fluorescence 635 nm, higher = more signal
Chain of Fibroblast growth factor 10 (Homo sapiens) (O15520 whole entry, looked up): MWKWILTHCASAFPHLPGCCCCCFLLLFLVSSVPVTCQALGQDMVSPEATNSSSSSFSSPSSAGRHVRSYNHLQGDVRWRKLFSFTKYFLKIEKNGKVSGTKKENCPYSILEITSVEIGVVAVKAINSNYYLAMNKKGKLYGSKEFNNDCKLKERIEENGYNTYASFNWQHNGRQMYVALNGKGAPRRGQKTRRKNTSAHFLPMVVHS

[6] = test system: glycogen synthase kinase-3 (GSK3A per assay name; protocol says GSK3B); assay: GSK3 binders on small-molecule microarrays, primary screen, biochemical, small-molecule microarray, 635 nm fluorescence, GSK3A (AID 1103); conditions: small-molecule microarray binding, fluorescence 635 nm; higher = more signal; also: the record names both GSK3A and GSK3B
[7] = target: Epidermal growth factor receptor (Homo sapiens) (UniProt P00533); assay: EGFR binders on small-molecule microarrays, primary screen, biochemical, small-molecule microarray, 635 nm fluorescence (AID 1104); conditions: EGFR binding, higher = more signal;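 also: score merges 667 nm emission intensity with spot signal to noise over triplicate slides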
Chain of Epidermal growth factor receptor (Homo sapiens) (P00533 whole entry, looked up): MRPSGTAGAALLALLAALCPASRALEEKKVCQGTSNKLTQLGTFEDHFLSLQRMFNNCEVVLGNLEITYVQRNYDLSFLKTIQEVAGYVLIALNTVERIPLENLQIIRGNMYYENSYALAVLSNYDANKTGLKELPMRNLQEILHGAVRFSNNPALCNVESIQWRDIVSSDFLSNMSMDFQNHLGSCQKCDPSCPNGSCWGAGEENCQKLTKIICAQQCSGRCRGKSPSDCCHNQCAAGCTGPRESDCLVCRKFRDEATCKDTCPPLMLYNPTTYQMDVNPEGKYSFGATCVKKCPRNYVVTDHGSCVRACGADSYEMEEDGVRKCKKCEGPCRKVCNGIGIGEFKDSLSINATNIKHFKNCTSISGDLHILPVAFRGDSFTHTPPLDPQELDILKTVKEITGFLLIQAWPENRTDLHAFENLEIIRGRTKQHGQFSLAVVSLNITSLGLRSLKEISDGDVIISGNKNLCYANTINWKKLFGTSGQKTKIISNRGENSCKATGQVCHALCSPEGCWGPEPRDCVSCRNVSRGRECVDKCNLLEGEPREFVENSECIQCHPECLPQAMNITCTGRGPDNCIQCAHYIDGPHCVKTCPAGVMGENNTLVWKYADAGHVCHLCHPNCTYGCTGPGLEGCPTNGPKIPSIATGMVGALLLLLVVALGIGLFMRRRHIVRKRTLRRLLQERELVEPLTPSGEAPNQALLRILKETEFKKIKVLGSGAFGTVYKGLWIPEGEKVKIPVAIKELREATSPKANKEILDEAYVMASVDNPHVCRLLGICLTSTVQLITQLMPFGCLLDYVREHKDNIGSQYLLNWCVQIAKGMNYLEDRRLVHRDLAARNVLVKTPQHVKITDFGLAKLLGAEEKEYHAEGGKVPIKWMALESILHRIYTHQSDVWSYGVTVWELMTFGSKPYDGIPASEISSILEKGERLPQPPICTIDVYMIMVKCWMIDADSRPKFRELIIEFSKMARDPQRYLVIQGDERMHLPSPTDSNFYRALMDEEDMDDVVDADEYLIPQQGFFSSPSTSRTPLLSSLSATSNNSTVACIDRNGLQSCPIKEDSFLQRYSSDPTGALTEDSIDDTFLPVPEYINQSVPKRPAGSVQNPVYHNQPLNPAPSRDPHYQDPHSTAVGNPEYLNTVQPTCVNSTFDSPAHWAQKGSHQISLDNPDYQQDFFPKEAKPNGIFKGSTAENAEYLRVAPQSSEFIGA

[8] = target: Follistatin-related protein 3 (Homo sapiens) (UniProt O95633); assay: FSTL3 binders on small-molecule microarrays, primary screen, biochemical, small-molecule microarray, 635 nm fluorescence (AID 1105); conditions: FSTL3 binding, higher = more signal;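 also: score merges emission near 667 nm and signal to noise per printed spot across three slides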
Chain of Follistatin-related protein 3 (Homo sapiens) (O95633 whole entry, looked up): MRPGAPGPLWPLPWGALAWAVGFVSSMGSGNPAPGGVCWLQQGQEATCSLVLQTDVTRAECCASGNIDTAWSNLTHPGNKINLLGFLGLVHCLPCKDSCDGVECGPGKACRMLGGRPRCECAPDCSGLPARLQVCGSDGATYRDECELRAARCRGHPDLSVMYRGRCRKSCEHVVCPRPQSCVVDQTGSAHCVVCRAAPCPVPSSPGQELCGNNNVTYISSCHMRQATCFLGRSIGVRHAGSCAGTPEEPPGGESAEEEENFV

[9] = target: Dickkopf-related protein 1 (Homo sapiens) (UniProt O94907); assay: DKK1 binders on small-molecule microarrays, primary screen, biochemical, small-molecule microarray, 635 nm fluorescence scan (AID 1106); conditions: DKK1 binding, higher = more signal;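 also: score merges emission near 667 nm with signal to noise over three replicate slides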
Chain of Dickkopf-related protein 1 (Homo sapiens) (O94907 whole entry, looked up): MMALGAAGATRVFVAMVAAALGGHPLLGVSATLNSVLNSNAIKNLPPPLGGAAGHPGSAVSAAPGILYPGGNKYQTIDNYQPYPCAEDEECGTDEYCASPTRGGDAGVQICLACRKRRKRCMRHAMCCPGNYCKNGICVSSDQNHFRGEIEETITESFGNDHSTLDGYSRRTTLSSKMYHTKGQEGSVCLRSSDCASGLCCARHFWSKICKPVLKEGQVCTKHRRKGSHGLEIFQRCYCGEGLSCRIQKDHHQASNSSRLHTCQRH

[10] = test system: Inhibin beta A chain (activin A); assay: INHBA (activin A) binders on microarrays, primary screen, biochemical, small-molecule microarray, 635 nm fluorescence scan (AID 1107); conditions: small-molecule microarray binding, higher = more signal;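 also: mouse activin A protein probed at 4.33 µg/mL on printed slides; score merges bound-protein fluorescence near 667 nm with spot signal-to-noise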
[11] = test system: Human papillomavirus type 1a protein E7 (residues 44-93); assay: HPV1a E7 fragment binders on microarrays, primary screen, biochemical, small-molecule microarray, residues 44-93, 635 nm fluorescence (AID 1108); conditions: small-molecule microarray binding, fluorescence 635 nm; higher = more signal;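 also: E7 fragment applied at 1 µg/mL in TBST for 1 h at 4 C; score combines spot fluorescence with its signal to noise ratio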
[12] = modulators of HCV replicon luciferase signal, primary screen, HCV replication inhibitor project, Huh7 cells, luciferase reporter (AID 1109); conditions: 48 h, higher = more signal;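 also: huh7 hepatoma cells harbouring a luciferase neomycin HCV replicon reporter; luciferase luminescence as measure of HCV replicon replication; test concentration not given here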
[13] = target: Left-right determination factor 2 (Homo sapiens) (UniProt O00292); assay: LEFTY2 binders on small-molecule microarrays, primary screen, biochemical, small-molecule microarray, 635 nm fluorescence scan (AID 1110); conditions: LEFTY2 binding, higher = more signal
Chain of Left-right determination factor 2 (Homo sapiens) (O00292 whole entry, looked up): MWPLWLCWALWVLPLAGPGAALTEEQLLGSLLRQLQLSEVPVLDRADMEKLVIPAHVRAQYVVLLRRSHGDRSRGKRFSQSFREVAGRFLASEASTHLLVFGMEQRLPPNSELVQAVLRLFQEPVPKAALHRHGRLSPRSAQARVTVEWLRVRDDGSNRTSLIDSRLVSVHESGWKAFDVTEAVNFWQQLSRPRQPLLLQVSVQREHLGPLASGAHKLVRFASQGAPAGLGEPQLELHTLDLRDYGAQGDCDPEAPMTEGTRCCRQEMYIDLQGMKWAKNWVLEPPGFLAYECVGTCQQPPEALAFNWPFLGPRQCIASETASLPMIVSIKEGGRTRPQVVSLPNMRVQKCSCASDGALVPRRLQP

[14] = target: Calmodulin-1 (Homo sapiens) (UniProt P0DP23); assay: CALM1 binders on microarrays, EGTA buffer, profiling panel, biochemical, small-molecule microarray, Cy5-labelled CALM1 (AID 1111); conditions: Cy5-CALM1 binding fluorescence, higher = more signal;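 also: labelled calmodulin applied in Tris saline Tween buffer holding calcium plus EGTA and DTT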
[15] = target: Calmodulin-1 (Homo sapiens) (UniProt P0DP23); assay: calcium-bound CALM1 binders on microarrays, profiling panel, artefact control for SMM control-protein annotation, biochemical, small-molecule microarray, Cy5-labelled CALM1, plus calcium (AID 1112); conditions: Cy5-CALM1 binding fluorescence, higher = more signal;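 also: score merges spot fluorescence with signal to noise from triplicate slides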
[16] = small-molecule microarray binders of probe aWnt5a, primary screen, biochemical, biotinylated probe, 635/667 nm fluorescence (AID 1113); conditions: higher = more signal;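 also: score merges 667 nm fluorescence intensity with signal-to-noise per printed feature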
[17] = small-molecule microarray binders of probe aShh, primary screen, biochemical, biotinylated probe, 635/667 nm fluorescence (AID 1114); conditions: higher = more signal;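 also: probe is biotin-labelled aShh protein from a stem cell growth factor screen; measures binding of labelled protein to compounds printed on the slide; score merges feature fluorescence at 667 nm with signal-to-noise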
[18] = small-molecule microarray binders of probe aNog, primary screen, biochemical, biotinylated probe, 635/667 nm fluorescence (AID 1115); conditions: higher = more signal;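 also: probe is biotinylated aNog protein used at 0.15 µg/mL for 1 h at 4 C; z-score combines 667 nm fluorescence of each spot with its signal to noise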
[19] = target: Torsin-1A-interacting protein 1 (Homo sapiens) (UniProt Q5JTV8); assay: LAP1 binders from COS7 cell lysate, primary screen, small-molecule microarray, 635/667 nm fluorescence (AID 1116); conditions: COS7-hLAP1 lysate binding, 635 nm fluorescence, higher = more signal
Chain of Torsin-1A-interacting protein 1 (Homo sapiens) (Q5JTV8 whole entry, looked up): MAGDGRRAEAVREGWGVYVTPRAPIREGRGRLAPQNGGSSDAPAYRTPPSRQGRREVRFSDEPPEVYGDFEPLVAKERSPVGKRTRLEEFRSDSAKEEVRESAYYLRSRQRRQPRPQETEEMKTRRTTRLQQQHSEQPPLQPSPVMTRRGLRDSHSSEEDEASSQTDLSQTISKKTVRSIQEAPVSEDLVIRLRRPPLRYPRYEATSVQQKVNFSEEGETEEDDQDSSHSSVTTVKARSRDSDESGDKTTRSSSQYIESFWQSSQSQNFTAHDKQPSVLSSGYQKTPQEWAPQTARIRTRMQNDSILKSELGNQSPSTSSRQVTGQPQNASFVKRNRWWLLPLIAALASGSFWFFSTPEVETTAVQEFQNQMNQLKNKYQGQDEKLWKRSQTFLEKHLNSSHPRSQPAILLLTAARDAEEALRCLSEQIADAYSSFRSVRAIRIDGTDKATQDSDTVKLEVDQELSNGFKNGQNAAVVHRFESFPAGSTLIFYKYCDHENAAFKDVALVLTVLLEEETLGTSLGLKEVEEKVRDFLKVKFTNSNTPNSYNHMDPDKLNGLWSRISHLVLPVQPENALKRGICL

[20] = target: Alpha-bungarotoxin (Bungarus multicinctus) (UniProt P60615); assay: alpha-bungarotoxin binders on microarray, profiling panel, artefact control for SMM control protein annotation, biochemical, small-molecule microarray, Alexa647 label, 635/667 nm fluorescence (AID 1117); conditions: alpha-BTX-A647 binding fluorescence, higher = more signal
Chain of Alpha-bungarotoxin (Bungarus multicinctus) (P60615 whole entry, looked up): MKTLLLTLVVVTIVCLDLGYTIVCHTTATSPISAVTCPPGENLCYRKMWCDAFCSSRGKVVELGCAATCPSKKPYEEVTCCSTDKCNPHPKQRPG

Structure (SMILES)	composite z-score [1]	composite z-score [2]	composite z-score [3]	z-score [4]	composite z-score [5]	composite z-score [6]	composite z-score [7]	composite z-score [8]	composite z-score [9]	composite z-score [10]	composite z-score [11]	z-score [12]	composite z-score [13]	composite z-score [14]	composite z-score [15]	composite z-score [16]	composite z-score [17]	composite z-score [18]	composite z-score [19]	composite z-score [20]
O=C1O[C@@H](c2ccccc2)[C@@H](c2ccccc2)N2[C@@H](c3ccc(O)cc3)[C@]3(C(=O)Nc4ccc(C#CC5(O)CCCCCC5)cc43)[C@@H](C(=O)NC[C@H](O)c3ccccc3)[C@H]12	1.29	-0.171	0.467	-0.55 (inactive)	-0.174	0.791	-0.568	-0.442	-0.505	-0.357	1.39	-0.737	-0.817	0.122	0.208	-0.0276	-0.138	0.0841	1.15	0.203
CCCCCCc1nc(C2CC2)cc2c1[Si](C(C)C)(C(C)C)OC2	-0.552	-0.226	-0.144	-1.71 (inactive)	-0.729	-0.461	-0.375	-0.762	-0.356	0.819	-1.03	-0.622	-0.53	0.208	0.0599	-0.184	-0.214	-0.0784	-0.476	-0.221
CCCC[C@@H]1C[C@H]1[C@@H](NC(=O)c1cccs1)c1ccc(C(F)(F)F)cc1	0.0819	0.0202	0.549	0.101 (inactive)	-0.609	-0.776	-0.507	-0.152	-0.0222	1.09	-0.47	-0.152	-0.45	-0.501	-1.05	-0.0334	0.214	0.277	-0.515	0.237
COc1ccc([Si](C)(C)[C@H]2[C@H](CCO)O[C@@]3(C(=O)N(Cc4cccc(N5C(=O)COc6ccccc65)c4)c4ccccc43)[C@@H]2C)cc1	0.957	0.0114	0.122	-2.17 (inactive)	-0.222	-0.585	-0.686	0.0253	0.125	-0.348	-0.502	-4.98	0.0828	0.851	0.675	-0.0417	-0.0146	0.26	0.474	0.252
C[N+](C)(C)CCCC[C@@H]1NC(=O)[C@H]2C[C@@H](C(=O)NCCCCCCN)[C@@H](c3ccc(O)cc3)N2C1=O	1.38	0.608	0.659	0.587 (inactive)	0.687	1.3	-0.397	-0.0878	0.0717	-0.695	1.17	-0.481	0.0608	0.756	0.342	0.127	0.541	0.0561	0.567	0.925
COc1ccc([Si](C)(C)[C@@H]2[C@@H](CC(=O)N3Cc4ccccc4C[C@H]3CO)O[C@]3(C(=O)N(Cc4cccc(N5C(=O)c6cccc7cccc5c67)c4)c4ccccc43)[C@H]2C)cc1	1.25	-0.199	0.208	0.93 (inactive)	0.579	0.313	0.982	1.43	1.43	0.636	1.21	-3.68	0.98	0.937	1.46	-0.0685	-0.17	-0.237	0.83	0.886
COC(=O)[C@@]1(Cc2ccccc2)[C@H]2c3cc(C(=O)N(C)C)n(CCN4CNCC4=O)c3C[C@H]2CN1C(=O)c1ccccc1	1.59	1.38	1.31	1.25 (inactive)	-0.243	-0.604	-1.71	-0.618	-1.59	0.433	-0.5	0.188	-1.47	2.98	-2.29	0.401	0.0183	1.99	4.42	3.12
CCCCC=C[C@@H](NC(=O)c1ccc(-c2ccccc2)cc1)c1ccccc1	0.379	0.0006	0.087	2.94 (inactive)	0.462	1.08	0.0139	-0.203	0.381	0.183	1.31	-2.21	0.184	0.107	0.506	0.123	0.934	0.964	1.11	0.401
C=CCC(OC(C)=O)[C@@H]1[C@@H](N(Cc2cccc3ccccc23)C(=O)Cc2ccc(F)cc2)c2cc(OCCCO)ccc2N1C(=O)c1ccc2ccccc2n1 (stereo not given in full)	0.12	0.195	0.429	0.866 (inactive)	-0.0905	-0.329	-0.06	-0.159	-0.305	1.36	-0.829	-0.562	0.226	0.304	0.398	-0.18	-0.123	-0.432	0.0149	0.411
COc1ccc(CN(C2=CC[C@@]3(C(N)=O)C(=O)C(Cl)=C(Cl)C(=O)[C@@]3(C#N)C2)S(=O)(=O)c2ccc(Br)cc2)cc1	-0.201	0.661	0.84	-2.69 (inactive)	0.0024	-0.139	-0.733	-0.0224	-1.28	1.03	0.731	-1.56	-0.885	1.1	0.391	-0.11	-0.0769	0.784	1.02	-0.181
O[C@@H](Cc1ccccc1)[C@@H](/C=C/C1CC1)N(CC#Cc1ccccc1)Cc1cccc(Cl)c1	-0.546	0.232	1.34	-1.61 (inactive)	-1.72	-1.01	-1.69	-1.54	-1.49	0.285	-0.55	-1.52	-1.61	-0.738	0.352	-0.275	-0.147	-0.196	-0.565	-0.0369
